± gives the standard deviation of the averaged measurements.
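Note: End-point A600 read in BHI broth at 37 °C with 2% DMSO, inhibition computed as (1 − OD with compound plus ceftriaxone ÷ OD with ceftriaxone only) × 100.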

The subject of this experiment is Listeria monocytogenes 10403S. Nature of the experiment: growth inhibition relative to ceftriaxone-alone control; higher = stronger potentiation of ceftriaxone growth inhibition. The following applies: 10 µM; ceftriaxone 1 ug/ml; 12 h.
For the molecule `Cc1ccccc1-n1c(Cn2cnc3c(N)ncnc32)nc2cccc(C)c2c1=O`, the growth inhibition was -7.86 ± 4.1%.

For `CC(C)(C)c1cc(C=C(C#N)C#N)cc(Br)c1O`, the growth inhibition stood at 103 ± 6.1%. Under `O=c1[nH]c2ccc(Cl)cc2c(N[C@@H]2CN3CCC2CC3)c1-c1nc2ccccc2[nH]1` stands 96.1 ± 3.4%; under `COC[C@H]1OC(=O)c2coc3c2[C@@]1(C)C1=C(C3=O)[C@@H]2CCC(=O)[C@@]2(C)C[C@H]1OC(C)=O` [Wortmannin], 2.26 ± 1.5%; under `CNC(=O)Oc1cc(C)c(/C=C/c2cncc(C(=O)NC)c2)c(C)c1`, 3.06 ± 7%.

On to `CCN1CCN(C(=O)Cc2ccc(Nc3ncc(F)c(Nc4ccc(C(=O)Nc5ccccc5Cl)cc4)n3)cc2)CC1` [Aurora A Inhibitor I], for which the growth inhibition turned out to be 7.11 ± 13%. Under `Cn1cc(C2=C(c3cn(C4CCN(Cc5ccccn5)CC4)c4ccccc34)C(=O)NC2=O)c2ccccc21` stands 40.6 ± 17%; under `CN[C@@H]1C[C@H]2O[C@@](C)([C@@H]1OC)n1c3ccccc3c3c4c(c5c6ccccc6n2c5c31)C(=O)NC4` [Staurosporine], 102 ± 5%.

Turning to `Cc1ccccc1-n1c(Cn2ncc3c(N)ncnc32)nc2cccc(C)c2c1=O`, the growth inhibition was found to be 15.4 ± 13%.
